Experimental data: the supplement of paper PMC11417369
Whole data set: some 25,000 sequences, median “ln(normalized median fluorescence intensity)” near 6.7, cut for the highest 2% near 10. Many of the other results were omitted from the sample, so the highest values are more common in it than they were.

Each sequence was assayed on PfHDP1 homeodomain (GST-tagged) (assay: gcPBM binding intensity (ln(normalized median fluorescence intensity)); higher = stronger DNA binding).
Outline: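 For binding intensity, the highest Masliner-normalised natural-log median intensity across replicate spots of either probe orientation was taken. Protein bound to the array was stained with Alexa488 anti-GST antibody and scanned at 488 nm. The protein, GST-tagged P. falciparum DNA-binding domains from E. coli at about 25 μg on average, had been applied for 1 h to an Agilent 4 × 180k array of primer-extended double-stranded 36-bp intergenic genomic probes and negative controls.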

Row | Sequence | gcPBM binding intensity (ln)
1 | ATGAGTGCACAAATATATATATATATATATATATAT [CACACA_negctrl_site404] | 10.7
2 | AATAAATTAAAACAGGTGCACTATATTACACACGCT | 9.7
3 | CAAAACATTTTATCTACACACATATATAAATAAATA [CACACA_site3220] | 6.36
4 | AATGTCATGATACATACACACACATACACATACACA [CACACA_site8665] | 6.98
5 | CTAAATTGTTAATAGAGTACATTTGTATAATATAAG [XGTACX_site594] | 6.44
6 | GAGTGAAATATGCAAACACACACGAGAAAAATGTAT [CACACA_site3196] | 7.15
7 | TTTATGCACGCGTGCACACACATATGAAAAAAGGTA [CACACA_site3315] | 11
8 | ATATTTTACATATTTGCACACATATATTTATATACA [CACACA_site855] | 10.7
9 | AATCTAATATAATGCACACATAAAAAAAAATCAAAC [CACACA_site3633] | 10.7
10 | AATGAGCGTTAAAAATGTACAGAAAATTGGAATTAT [XGTACX_site5743] | 6.75
11 | ATATATGCATATTATACACACATATGTATATACATT [CACACA_site965] | 7.81
12 | TTACATATATTGGGGTGTACATATATTTTCCTTCAC [XGTACX_site6224] | 7.35
13 | TAAAATAATTTATGCATACACACATATATATATATA [CACACA_site4021] | 9.28
14 | AATATATATGGACATGCATGGACATAATAATCTATT [TGCATGCA_site838] | 6.47
15 | ACATCAAGCAGACACACACACACACCCACCCACCCA [CACACA_site8012] | 6.5
16 | ATCCTTAATATGAACACACAAATATATTGCACATAT [CACACA_site6230] | 10.9
17 | TAGAAGTACATATATGCATGTTAATTTTAAAGGAGG [TGCATGCA_site538] | 6.9
18 | TAGATCATAACAATTGCACACATTTGCATTTATATT [CACACA_site1562] | 10.1
19 | TTAATGTTATATGTGTGTACATATAAGTTTAGTAAA [XGTACX_site4651] | 6.53
20 | TGTGCATAATTTTGTGCACACCACGCTAATAATTTT [CACACA_site2915] | 11.5
21 | ATGTGTATATATTATTGTACATATATATATATATAT [XGTACX_site4627] | 9.24
22 | AGTGGGATTTTTAATTGTACATAAATAATATCATAA [XGTACX_site4163] | 6.56
23 | TATATATATATATATGTGCACTGGACATATTTTTAT [GTGCAC_site9721] | 9.84

Row | Sequence | gcPBM binding intensity (ln)
24 | TTTATTTTATCATTTGCACACGCACCCCCACATAAA [CACACA_site8007] | 10.2
25 | GTATTTCTTTAATATACACACACCAAAACAAAAAAA [CACACA_site579] | 6.98
26 | AAATATAATATATGCACACATACATACATATATATA [CACACA_site104] | 10.3
27 | CATATAAATATTTGTGCACACAATTATTAATAATTA [CACACA_site3884] | 11.2
28 | TTCTTTTTTCGACACACACACACAAGAAGATATATA [CACACA_site7456] | 7.11
29 | ATAATAATATATATTACACACGCATCGTTCATTTAT [CACACA_site8752] | 7.06
30 | AAGAGAAAAATATGGTTGCACTAAAAATATATATTT | 8.26
31 | CAATAAATCGAAATCGTGCACGGACACATGCAGTAG | 10.9
32 | ATTATGCACGGACACACACACACACCCCTAAAAAAT [CACACA_site5426] | 10.5
33 | GCTTTTGTCATGTGCACACACGTATATATTATATAT [CACACA_site6146] | 11.5
34 | AAAAAAAAAAGAAACACACACATATATATATATAAT [CACACA_site5052] | 6.7
35 | TCATTGAAAATTGTTGCACACATAATAATTAAATAT [CACACA_site8554] | 9.46
36 | CATCAATGCTAATTATGTACTTACATAAATAACCCT [XGTACX_site968] | 6.52
37 | AATTTAATTTTTTCGTGTACTTATATAGGAGGTTTT [XGTACX_site8310] | 6.76
38 | AAATAATTTATATATTGTACAAATATTAAATGCGAA [XGTACX_site3390] | 7.16
39 | TTTAATTATTAGTGTGCACACAACTATGAGTTTTTA [CACACA_site8997] | 10.8
40 | CAACTAACATATATTCAACACACATATACCTTCAAC [CACACA_site8988] | 6.43
41 | GAAATTAAAAAATTTATGCACACTTTAAAAAAAAAA [CACACA_site3769] | 9.28
42 | TATTTTTTCTTTCATTGTACTTTTTTTTTGTTTTGT [XGTACX_site4081] | 6.8
43 | ATTTGTATATACATATGTACACATGTAGGCTCATAA [XGTACX_site1709] | 6.92
44 | ATACCATATAATTATGTGAGAAAATATAATATTCAT [CACACA_negctrl_site310] | 6.55
45 | ATATATTATATAATATGTACATAATAAAATTTAAAT [XGTACX_site1900] | 6.79
46 | AATATTTATTTTTTTGCACACATATTTTACATTTTA [CACACA_site3182] | 10.3

Row | Sequence | gcPBM binding intensity (ln)
47 | ATATGCACTTTTTGCACACGTATGAATAACAAAATA [CACACA_site1810] | 11.2
48 | ATTATATACATATATGCACACAAAAAAATATATATT [CACACA_site8508] | 9.93
49 | TGAATAATATACATACGTACATACATATATATAATA [XGTACX_site1302] | 6.17
50 | TTATATAAAGAATGTACACACAGAAATGCACCCACA [CACACA_site2282] | 9.38
51 | TATATCAAAATACATACACACATTTGTATTTACATT [CACACA_site5485] | 6.58
52 | AATATACAAAATAAATAAAATATATATATATATATA [CACACA_negctrl_site216] | 9.24
53 | ATATTAAAGCCTTTTTGTACATATAAATAAACATAG [XGTACX_site4667] | 6.66
54 | TTCTTTTCAGAAGGAAAGAATTATAACATATCATAA [XGTACX_negctrl_site548] | 6.13
55 | TATTAAACTGGACACACACACACACCCATATATAAA [CACACA_site4579] | 6.93
56 | AAGTATGTATCACAAAGTACTTAAGCATATATTTAA [XGTACX_site4121] | 6.57
57 | ATAATATTTAGGTGTGCACACAAACATACATATATA [CACACA_site9120] | 10.9
58 | TTCTTAATATTGCATGCACACTATATAATAATTGAA [CACACA_site4720] | 9.18
59 | CAACATTAATATAAAGCACACATATATATAATATAT [CACACA_site8064] | 6.39
60 | ATTATTACATATAATGCATGTGCATATATTTTTATA [TGCATGCA_site701] | 11
61 | TATATTTTATATATGGTGCAACTTTTATTTAAATAA | 10.7
62 | TATATCTTATTTAACACACACAAAGAAAATAGAAAA [CACACA_site3732] | 6.81
63 | ATTTTAAATTTATCTGTGCACAGTATTATATAAGCA [GTGCAC_site9806] | 10.8
64 | GTAGTGGTTGAATATACACACATATATATATATATA [CACACA_site2651] | 9.39
65 | TTCTTTTTTTTTAAAACAAACAAACAAACAAACAAA [CACACA_negctrl_site832] | 6.6
66 | TTATTGTAAATATATGCATGTGCAAAATGAAAAAAA [TGCATGCA_site399] | 10.5
67 | ATATATTTTTAATATGCACACAAGAATACATTCACA [CACACA_site914] | 9.51
68 | TTTTTAATTTATTGTGTGCACACAACTATGAGTTTT | 10.3
69 | TTTGATCGATGGATTTAACACACAAAAAAAAAAAAA [CACACA_site9279] | 6.32

Row | Sequence | gcPBM binding intensity (ln)
70 | ATATGGATTATACATACATGCATACATACATACATA [TGCATGCA_site475] | 6.58
71 | TATATATTATATATATGTACATATTGTTGTGTATAT [XGTACX_site767] | 7.15
72 | ATATATATATAAAGTTGTACATTTTTTATTTTTTCA [XGTACX_site7847] | 8.52
73 | AACAAATAAAAAAAAATAAAAATAAAAATAAAAAAA [XGTACX_negctrl_site451] | 6.36
74 | AAGACAAATTTTACATGTACAAATATATTACATATA [XGTACX_site7060] | 6.83
75 | TTTTGAAACATATGATGTACACGAACATTTAAAAAA [XGTACX_site474] | 6.6
76 | TTTTAAATATGCCATACACACTACTCTATAATAAAT [CACACA_site6987] | 6.56
77 | TTCTTGTTCCTGAAAGTGCATATAACAAAAATAACA [GTGCAC_site9635] | 8.06
78 | CATACCCATAAACACACACACATATATACCTATATA [CACACA_site4745] | 6.87
79 | AAATGTATACACATGGTGCGTAATATATTATATATA [GTGCAC_site9877] | 7.85
80 | TGCATATTACTTTTTCACATAAAAATGATCCGATTA [GTGCAC_negctrl_site526] | 6.49
81 | TTTTTATTACATAATTAAAAAAAATAATAAAATAAA [XGTACX_negctrl_site249] | 6.03
82 | TTTTTTTTTAATCATGCACACTGTTAAAAGAATAAA [CACACA_site4817] | 8.29
83 | ATTGTATATGTATATGCACACAATATATGTACTTAT [CACACA_site2611] | 9.66
84 | GTCGAGGATATATAAAGTACATATATATATATGATA [XGTACX_site1128] | 6.41
85 | AATATATTTATGCTCATGCACTTTTTTTTTTTTTTT [GTGCAC_site9654] | 10
86 | ATATAGTTTCACATGTGTACATAAAAATACACTTGT [XGTACX_site3339] | 6.59
87 | TATTATTGTCTTTCAAAAAAAAAAAAAAAAAAAAAA [CACACA_negctrl_site1242] | 6.11
88 | AAAATGTATTCTCTCATGCACACTTTCTTTAAGGGA [CACACA_site2196] | 8.5
89 | TTATTATGTATATATGCACACAATACCCAAAACAAC [CACACA_site80] | 9.84
